Screening results (PubChem BioAssay)
This is a sample that favours compounds with a hit; in the whole collection about 3.9% have one here.
Anthrax LF prot – Bacillus anthracis LF protease inhibitors, primary screen, biochemical, multiplex microsphere, MLPCN library; 0.12% of 360,000 active; inhibition, % at 10 µM; multiplex microsphere protease cleavage assay; Lethal factor (Bacillus anthracis), P15917
SARS 3CLpro inh-1 – SARS-CoV 3CLpro protease inhibitors, primary screen, biochemical, quenched FRET; 0.14% of 290,000 active; recombinant SARS-CoV 3CLpro, quenched FRET peptide cleavage; inhibition, % at 6 µM; Replicase polyprotein 1ab (Severe acute respiratory syndrome coronavirus), P0C6X7; in the data active = inhibition above about 12%
BoNT F protease – BoNT/F light chain protease inhibitors, primary screen, biochemical, flow cytometry, MLPCN library; Multiplex microsphere protease cleavage assay; inhibition, % at 10 µM; 0.22% of 360,000 active; AID 588497, 2011; in the data active = inhibition above about 35%, passing the limit was not always enough; inconclusive = no clear call, values can overlap the other calls
Bead autofluor – compound fluorescence in toxin protease inhibitor counterscreen; compound autofluorescence counterscreen, microsphere flow cytometry; active compounds read high; 3.1% of 360,000 active; fluorescence intensity (no concentration beside the values); in the data active = fluorescence intensity above about 16000; inconclusive = no clear call, values can overlap the other calls
BoNT A protease – BoNT/A light chain protease inhibitors, primary screen, biochemical, flow cytometry, MLPCN library; Botulinum neurotoxin type A light chain protease (Clostridium botulinum A str. ATCC 3502); 0.17% of 360,000 active; inhibition, % at 10 µM; multiplex microsphere protease substrate cleavage
CCHF vOTU inh – CCHFV vOTU protease inhibitors, primary screen, biochemical, Pep-AMC substrate, fluorescence | Crimean-Congo hemorrhagic fever virus L polyprotein viral ovarian tumor (vOTU) protease … | inhibition, % at 11.5 µM | 0.55% of 370,000 active; in the data active = inhibition above about 30%
SARS 3CLpro inh-2 – confirmation of SARS coronavirus 3C-like protease inhibitors, retest, confirmation, biochemical; shares compounds with SARS 3CLpro inh-1; 36% of 380 active; inhibition, % at 6 µM; QFRET protease activity assay, 3CLpro; in the data active = inhibition above about 13%
Of the large screens only hits and unclear results are named; the others gave an inactive call (follow-up assays come after a bar, where shown). Rule as the data show it, unless noted: active = inhibition above about 30%; inconclusive = no clear call, values can overlap the other calls; inactive = below that.

O=C(Cc1ccc(Cl)c(Cl)c1)Nc1cccnc1	SARS 3CLpro inh-1 23 | SARS 3CLpro inh-2 21
CC(C)(C)c1ccc(S(=O)(=O)NC(=O)C2(C)CCN2C(=O)Cc2cccc3ccccc23)cc1 (stereo not drawn)	none (no result: SARS 3CLpro inh-1)
Cc1ccc(O)c(Nc2ncnc3ccccc23)c1	SARS 3CLpro inh-1 13, BoNT F protease inconclusive, Bead autofluor inconclusive | SARS 3CLpro inh-2 inactive
CNc1ccc(Br)cc(C(=O)/C=C/c2ccc3c(c2)OCO3)c1=O	SARS 3CLpro inh-1 13 | SARS 3CLpro inh-2 inactive
FC(F)(F)c1cc(-c2cccs2)nc(-n2cc(Br)cn2)n1	none
O=C(NCc1ccco1)C(c1ccco1)N(C(=O)Cn1nnc2ccccc21)c1ccc2c(c1)CCC2 (stereo not drawn)	SARS 3CLpro inh-1 15 | SARS 3CLpro inh-2 26
Cc1cc(C)c(C)c(S(=O)(=O)N2CCN(C(=O)c3cc(=O)[nH]c4ccccc34)CC2)c1C	SARS 3CLpro inh-1 55, Bead autofluor 20107 | SARS 3CLpro inh-2 53
CCCn1nnc(NC(=O)COc2ccc(C3CCCCC3)cc2)n1	SARS 3CLpro inh-1 14 | SARS 3CLpro inh-2 inactive
COc1ccc(NS(=O)(=O)c2cccc(C(=O)N3CCN(C(=O)c4ccco4)CC3)c2)cc1	none (no result: SARS 3CLpro inh-1)
O=[N+]([O-])c1cccnc1N1CCN(c2ccc(F)cc2)CC1	none
CNc1oc(-c2ccc(Cl)cc2)nc1P(=O)(c1ccccc1)c1ccccc1	SARS 3CLpro inh-1 13 | SARS 3CLpro inh-2 inactive
O=C(CCl)Nc1ccccc1C(=O)c1ccccc1	SARS 3CLpro inh-1 13 | SARS 3CLpro inh-2 inactive
O=S(=O)(Nc1ccc(S(=O)(=O)Nc2nccs2)cc1)c1ccc(Br)cc1	SARS 3CLpro inh-1 47 | SARS 3CLpro inh-2 inactive
CC1=Nc2ccc(Br)cc2C(c2ccccc2)N1CC(=O)NN (stereo not drawn)	SARS 3CLpro inh-1 13 | SARS 3CLpro inh-2 inactive
CCc1nnc(NS(=O)(=O)c2ccc(NC(=O)/C=C/c3ccc(F)cc3)cc2)s1	SARS 3CLpro inh-1 13 | SARS 3CLpro inh-2 inactive
CC(Sc1nnc(C2CC2)n1C)C(=O)Nc1ccc2c(c1)CCC2 (stereo not drawn)	none (no result: SARS 3CLpro inh-1)
COc1ccc(C(C(=O)NCC2CCCO2)N(C(=O)Cn2nnc3ccccc32)c2ccc(NC(C)=O)cc2)cc1 (stereo not drawn)	SARS 3CLpro inh-1 35 | SARS 3CLpro inh-2 30
Cc1ccc(C(=O)c2c3ccccc3[n+]([O-])n2CCC(N)=O)cc1	SARS 3CLpro inh-1 33 | SARS 3CLpro inh-2 36
CSc1nsc2nc(=O)c(/C=C3\C(C)=Nc4ccccc43)c(N)n12	none
COc1ccc(CNC(=O)c2ccc3c(=O)n(-c4ccccc4)c(=O)[nH]c3c2)cc1	none (no result: CCHF vOTU inh)
COc1ccc(C2C(O)C(c3c[nH]c4ccccc34)=NN2C(=O)CCl)cc1 (stereo not drawn)	SARS 3CLpro inh-1 61 | SARS 3CLpro inh-2 78
O=C(O)COc1ccc(Br)cc1C(c1c(C(=O)O)[nH]c2ccccc12)c1c(C(=O)O)[nH]c2ccccc12	SARS 3CLpro inh-1 13 (no result: CCHF vOTU inh) | SARS 3CLpro inh-2 16
C[C@H](CO)N1C[C@H](C)[C@@H](CN(C)CC2CCCCC2)Oc2ccc(NS(C)(=O)=O)cc2C1=O	none (no result: SARS 3CLpro inh-1)
O=C(O)c1ccccc1C(=O)N1CCN(Cc2ccc3c(c2)OCO3)CC1	none
COc1ccc(NS(=O)(=O)c2ccc3c(c2)NC(=O)CC(=O)N3)cc1OC	none
COC(=O)c1sccc1NC(=O)c1sccc1C	none
O=C(Nc1ccc(NC(=O)C2CCCCC2)nc1)c1cccs1	none
O=C(c1cc(=O)[nH]c2ccccc12)N1CCN(c2cccc(C(F)(F)F)c2)CC1	SARS 3CLpro inh-1 46 | SARS 3CLpro inh-2 44
CC(=O)c1cc(-c2ccccc2)[nH]c1N1CCOCC1	SARS 3CLpro inh-1 46 | SARS 3CLpro inh-2 inactive
CC(=O)c1ccc(-n2nnnc2SCC(=O)N2CCc3ccccc3C2)cc1	none
